Mtb betalactam – beta-lactam sensitization of Mtb H37Rv; 330,000 compounds, 0.27% hits; M. tuberculosis H37Rv growth with meropenem, percent inhibition; inhibition, % at 25 µM; call rule not given here;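 also: growth measured after seven days incubation then overnight dye step; 0% = bacteria only wells and 100% = bacteria with antibiotic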
GDH-TPI counter – counter-screen for M. tuberculosis FBA inhibitors: GDH-TPI coupled enzymes | GDH-TPI coupled enzyme counterscreen, NADH absorbance | inhibition, % at 4.8 µM | 360,000 compounds, 1.2% hits | AID 588335; in the data active = inhibition above about 30%;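 also: 0% = DMSO wells and 100% = wells lacking the enzyme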
RecA splice inh – blocks M. tuberculosis RecA intein splicing; P9WHJ3; cell-free RecA intein splicing, fluorescence; inhibition, % (concentration not given with the values); 290,000 compounds, 0.75% hits; AID 2221; in the data active = inhibition above about 30%;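 also: 0% = vehicle wells and 100% = reference inhibitor control wells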
Rv3671c inh – inhibits the M. tuberculosis serine protease Rv3671c; AID 2606; 320,000 compounds, 0.048% hits; inhibition, % at 5.96 µM; P9WHR9; in the data active = inhibition above about 38%;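 also: extracellular domain of Rv3671c used as enzyme; 0% = enzyme with DMSO and 100% = no enzyme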
FBA Mtb inh – inhibitors of M. tuberculosis fructose-bisphosphate aldolase | P9WQA3 | purified M. tuberculosis FBA, fluorescence read-out | inhibition, % at 1 µM | 360,000 compounds, 2.3% hits; in the data active = inhibition above about 27%;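 also: 0% = vehicle and 100% = reference inhibitor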
UGM FP inh – Mtb UDP-galactopyranose mutase inhibition | P9WIQ1 | purified UGM, fluorescence polarization probe displacement | inhibition, % at 10 µM | 320,000 compounds, 0.06% hits; in the data active = inhibition above about 10%, passing the limit was not always enough
Target sequence (P9WIQ1 whole entry, looked up): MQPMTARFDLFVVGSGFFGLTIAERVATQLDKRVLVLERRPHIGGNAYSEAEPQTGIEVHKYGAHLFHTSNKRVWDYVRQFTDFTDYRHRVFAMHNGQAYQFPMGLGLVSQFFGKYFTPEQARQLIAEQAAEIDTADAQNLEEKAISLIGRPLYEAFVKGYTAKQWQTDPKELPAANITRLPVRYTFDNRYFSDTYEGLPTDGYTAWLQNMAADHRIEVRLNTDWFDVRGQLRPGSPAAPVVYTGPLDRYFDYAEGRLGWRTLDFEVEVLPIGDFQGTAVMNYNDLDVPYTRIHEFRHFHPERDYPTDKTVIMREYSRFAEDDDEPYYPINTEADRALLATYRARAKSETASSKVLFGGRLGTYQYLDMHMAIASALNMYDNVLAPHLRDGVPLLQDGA
Numbers without * were called inactive; i = inactive; · = no result shown; + = active, no number. Only some compounds are listed: those with a hit (about 4% of all), similar ones and a draw of the others.

SMILES	Mtb betalactam	GDH-TPI counter	RecA splice inh	Rv3671c inh	FBA Mtb inh	UGM FP inh
CCOC(=O)CSc1nc2ccccc2c(=O)n1Cc1ccco1	5	-2	1	-5	-1	0
O=C(CCc1ccc(O)cc1)c1c(O)cc(O)cc1O[C@@H]1O[C@H](CO)[C@@H](O)[C@H](O)[C@H]1O	1	33*	-2	-4	2	-1
COc1ccccc1NC(=O)Nc1nc(C(C)(C)C)cs1	4	-7	2	-9	-8	0
COc1ccc(-c2cc(=O)c3cc(OC)ccc3o2)cc1	-5	5	1	0	26	1
CCCC(NC(=O)COc1cc2c(c3oc(=O)cc(C)c13)CCC(C)(C)O2)C(=O)O (stereo not given)	-8	8	-2	2	128*	3
Cc1cc(C)cc(NC(=O)CSc2nnc(CNC(=O)c3ccco3)n2C)c1	-2	4	·	-3	-2	0
CN(C)c1ccc(C(=O)Nc2ccc(S(=O)(=O)NC3=NCCCCC3)cc2)cc1	2	33*	4	8	-1	0
CCN(CC)c1ccc(-c2nnc(SCC(=O)N(CCOC)c3c(N)n(CC(C)C)c(=O)[nH]c3=O)o2)cc1	-5	47*	1	-3	-2	·
CCn1c(NCCO)nc2c(c1=O)C(C)(CC)Cc1ccccc1-2 (stereo not given)	-4	19	-3	5	159*	0
COc1ccc(/C=N/NC(=O)c2cccc(C(=O)N/N=C/c3ccc(OC)cc3)n2)cc1	8	14	-3	-34	0	-1
Clc1ccc(-c2ccc(/C=N/Nc3nncc(-c4ccccc4)n3)o2)cc1	99	4	1	5	-2	1
C=C(C)CNC(=O)C1CCC(=O)N(CCCc2ccccc2)C1 (stereo not given)	0	2	-1	1	2	0
CCOC(=O)c1cc(-c2ccc(/C=N\n3cnnc3)o2)ccc1Cl	21	47*	3	0	1	0
CCOC(=O)c1cc2c(=O)n3ccccc3nc2n(Cc2ccco2)c1=NC(=O)c1cccnc1	-8	14	-234	-1	131*	-1
COc1cc(/C=N/Nc2nc(C)cc(C)n2)ccc1O	·	36*	·	·	-2	·
CN(CCCNC(=O)c1cc2c(Cl)nc3ccccc3c2s1)Cc1ccccc1	99	6	5	-6	-3	0
Cn1cc(C(=O)N/N=C/c2ccc3c(c2)OCO3)c2ccccc21	-6	34*	1	6	2	1
COc1ccc(-c2cc(C(=O)OCC(=O)N3CCOCC3)c3ccccc3n2)cc1	65	22	·	-18	19	-2
CSc1nc(N)n2nc(-c3ccc(Cl)cc3)cc2n1	-11	-2	-6	4	3	-1
COc1ccc(/C=N\NC(=O)c2c(C)nc3ccc(Br)cn23)cc1	-2	43*	0	6	0	-1
CCCCCCSc1cc(-c2nc3ccc(Cl)cn3c2NCCCC)ccc1OC	-2	6	-3	-2	1	-2
N#CCCN(C(=O)COC(=O)CCc1nc2ccccc2c(=O)[nH]1)c1ccc(F)cc1	-2	11	·	4	3	1
Cc1cc(O)c(NC(=S)NC(=O)c2ccc(-c3ccc(Cl)cc3)o2)cc1C	-5	37*	-4	-3	6	3
N=C1SCC(=O)N1c1ncc(Cc2ccc(F)cc2)s1	90	31*	7	0	1	1
Cc1ccc(N2C(=O)N(CC(=O)N3c4ccccc4CC3C)C(=O)C2C)cc1 (stereo not given)	·	-10	·	·	-1	·
SMILES	Mtb betalactam	GDH-TPI counter	RecA splice inh	Rv3671c inh	FBA Mtb inh	UGM FP inh
CC1(C2CC2)NC(=O)N(CC(=O)N2CCN(c3ccccc3Cl)CC2)C1=O (stereo not given)	·	3	·	·	-3	·
CN(C)c1ccc(/C=N/N2C(=S)SC(C)(C)C2N(O)C(=O)Nc2ccc([N+](=O)[O-])cc2)cc1 (stereo not given)	-7	51*	-2	8	0	2
CC(C)NC(=S)N/N=C/c1c[nH]c2ccccc12	95	23	17	-2	1	1
COc1cccc(Oc2c(C)oc3c(CN4CCCCC4)c(O)ccc3c2=O)c1	-3	22	-4	2	179*	0
CN(C)C=NC(=O)c1cc(C(=O)c2ccccc2)c[nH]1	2	12	-1	12	3	0
C(=N\N1CCOCC1)/c1cn(-c2ccccc2)nc1-c1ccccc1	3	3	-1	2	0	2
CN1/C(=C/C(=O)C2CC2)C(C)(C)c2ccccc21	-2	24	3	-6	6	-1
NC(=O)N=Nc1c2[nH]c3ccccc3nc-2c2ccccc12	99	36*	-1	-7	2	0
COc1cccc(/C=C2/SC(=O)N(CC(=O)N3CCc4ccccc4C3)C2=O)c1OCC(=O)O	26	32*	7	-6	-2	5
Cc1ccc(S(=O)(=O)NC(C(=O)Oc2cc3oc(=O)cc(C)c3cc2Cl)C(C)C)cc1 (stereo not given)	4	9	-74	-4	+	2
COc1ccc(NC(=O)c2cc(C3CCCCN3C(=O)OCc3ccccc3)on2)c(C)c1 (stereo not given)	·	-11	·	·	3	·
CN(C(=O)CN1C(=O)S/C(=C\c2ccccc2)C1=O)C1CCS(=O)(=O)C1 (stereo not given)	-6	45*	3	2	-3	-2
Cc1c(OCC(=O)N[C@@H](CSCc2ccccc2)C(=O)O)ccc2c3c(c(=O)oc12)CCC3	·	8	10	·	2	·
CCCNC(=O)C1(C)CCCN(C(=O)c2ccc(OC(F)F)cc2)C1 (stereo not given)	·	4	·	·	-1	·
Cc1c(C#N)c(NC(=O)CCl)n(Cc2cccs2)c1C	83	-6	65*	4	-2	-1
Cc1nn(-c2cccc(Cl)c2)c2nc(-c3ccco3)cc(C(=O)O)c12	9	16	5	-4	20	-1
COc1ccc(C)cc1N(CC(=O)NCCN1CCOCC1)S(=O)(=O)c1ccccc1	-3	-2	0	4	2	-1
O=C(c1ccc(F)cc1)C1CCN(C(=O)Nc2ccc(F)cc2F)CC1	-3	-5	-4	-2	1	-1
O=c1c2ccccc2nc(/C=C/c2ccc(O)c(O)c2)n1-c1ccccc1	4	43*	-4	-27	-6	0
Clc1cccc(CNc2ccn3nc(-c4cccc(OCc5ccccc5)c4)cc3n2)c1	·	22	·	·	13	·
O=c1[nH]c2ccccc2nc1-c1ccc(Cl)cc1	-5	38*	2	-4	24	-3
COc1ccc(/C=C(/C#N)C(=O)Nc2cccnc2)cc1OC	1	21	7	-2	0	1
COC(=O)/C(=C\C=C\c1ccccc1)NC(=O)c1ccccc1	-3	23	0	3	-2	3
CCN(CC)c1ccc(/C=N/NC(=O)CCC(=O)NCc2ccccc2)c(O)c1	7	40*	-5	-1	5	-1
Cc1cc2c(SCC(=O)Nc3cccc(O)c3)ncnc2s1	·	23	·	·	1	·
Cc1ccc(NC(=O)C(=O)c2ccc(C)cc2)cc1	1	-6	2	-5	0	3
COc1ccc(NC(=O)c2ccc(NC3=NC4CS(=O)(=O)CC4S3)cc2)cc1 (stereo not given)	1	20	0	-1	1	-3
